Test [1] is described as follows: qHTS assay for small molecule agonists of the p53 signaling pathway (AID 651631; calls by dose curve; further: nearly all actives have a fitted effect of over 15% in size; further: potency means the concentration at half of the fitted maximal effect). The procedure, abridged:
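Readout was fluorescence from the LiveBLAzer FRET substrate, applied for 2 h at room temperature after 16 h compound exposure at 37 °C. Cells were the p53RE-bla HCT-116 line, with beta-lactamase driven by p53 response elements.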
In general terms: Quantitative high-throughput screening tests each substance at several concentrations.

The nature of test [2]: qHTS assay for small molecules that induce genotoxicity in human embryonic kidney cells expressing luciferase-tagged ATAD5 (AID 651632). Further: nearly all actives have a fitted effect of over 15% in size. An outline of the steps: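 HEK293T cells carrying a luciferase reporter tagged to ATAD5 were exposed to compound or DMSO vehicle for 16 hr at 37C, 5% CO2. Amplite was added, and after 30 min at room temperature luciferase activity was read as a marker of ATAD5 induction.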

Test [3] is described as follows: qHTS assay for small molecule agonists of the p53 signaling pathway - cell viability (AID 651633; calls by dose curve; further: nearly all actives have a fitted effect of over 30% in size; further: potency means the concentration at half of the fitted maximal effect). The procedure, abridged:
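p53RE-bla cells, seeded at 4,000 per well and rested 5 h at 37 C/5% CO2, received compounds in DMSO for 16 h at 37 C. CellTiter-Glo was then added, and luminescence was read after 30 min at room temperature to gauge cytotoxicity.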

Test [4] in a line: qHTS assay for small molecules that induce genotoxicity in human embryonic kidney cells expressing luciferase-tagged ATAD5 - cell viability (AID 651634; calls by dose curve; further: nearly all actives have a fitted effect of over 25% in size; further: potency means the concentration at half of the fitted maximal effect). An outline of the steps:
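HEK293T cells expressing luciferase-tagged ATAD5 were exposed to compound or DMSO for 15.5 hr at 37C, 5% CO2. Viability was then read as live-cell protease activity by CellTiter-Fluor fluorescence after 30 min at 37C.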

Test [5] can be described thus: qHTS assay for small molecule disruptors of the mitochondrial membrane potential - cell viability (AID 720634; calls by dose curve;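 further: human HepG2 liver cancer cells; series mostly up to about 83 µM; nearly all actives have a fitted effect of over 20% in size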). An outline of the steps: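 HepG2 cells seeded overnight at 37 C, then exposed to compound or DMSO for 1 hr at 37 C, 5% CO2. m-MPI dye added, then CellTiter-Glo for 30 min at room temperature; viability read as ATP luminescence.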
A short description of test [6]: qHTS assay for small molecule disruptors of the mitochondrial membrane potential (AID 720635). Further: potency means the concentration at half of the fitted maximal effect. The procedure, abridged: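 HepG2 cells (2,000/well) attached overnight at 37C, then took compound for 1 hr at 37C, 5% CO2. Mito-MPS dye was added for 30 min; fluorescence was read at 490/535 nm (monomers) and 540/590 nm (aggregates).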
Test [7] is described as follows: qHTS assay to test for compound auto fluorescence at 590 nm (red) in HepG2 cells (AID 720674). An outline of the steps: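 Rose Bengal sodium served as the red fluorophore standard. HepG2 monolayers (overnight attachment, MEM with 10% FBS) were exposed to test compounds for 1 hr at 37 C and read at Ex 540/Em 590 nm.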
The nature of test [8]: qHTS assay to test for compound auto fluorescence at 535 nm (green) in HepG2 cells (AID 720675).
Test [9] in a line: qHTS assay to test for compound auto fluorescence at 460 nm (blue) in HEK293 cells (AID 720678). The procedure, abridged:
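Blue-channel (Ex/Em 405/460 nm) intensity measured in HEK293 cultures after overnight compound exposure at 37C; signal expressed relative to triamterene. Cells plated 2,000 per well in 10% dialyzed FBS medium and allowed 4-5 hr to attach.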

Test [10] in a line: qHTS assay to test for compound auto fluorescence at 590 nm (red) in HEK293 cells (AID 720679). The procedure, abridged:
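Red-channel autofluorescence (Ex/Em 540/590 nm; Rose Bengal sodium reference) was measured after overnight 37C, 5% CO2 exposure of attached HEK293 cells, 2,000 per well in medium with 10% dialyzed FBS.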

A short description of test [11]: qHTS assay to test for compound auto fluorescence at 535 nm (green) in HEK293 cells (AID 720680).
The nature of test [12]: qHTS assay to test for compound auto fluorescence at 460 nm (blue) in HEK293 cell free culture (AID 720681). An outline of the steps: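 Test compounds were pinned into cell-free culture medium (DMEM with 10% FBS) and fluorescence was read directly at Ex/Em 405/460 nm. Signals were expressed as fluorescence equivalents of triamterene, with DMSO vehicle as control.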
Test [13] in a line: qHTS assay to test for compound auto fluorescence at 535 nm (green) in HEK293 cell free culture (AID 720682). The procedure, abridged:
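Compounds were pin-transferred into cell-free DMEM with 10% FBS, and green fluorescence was read at excitation 485 nm and emission 535 nm. Intensities were expressed as fluorescein-equivalent values.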

Test [14] is described as follows: qHTS assay to test for compound auto fluorescence at 590 nm (red) in HEK293 cell free culture (AID 720683). The procedure, abridged:
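Tox21 10K library compounds were pinned into cell-free DMEM with 10% FBS and fluorescence was read at excitation 540 nm. Activity is expressed as Rose Bengal sodium equivalency.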

Test [15] in a line: qHTS assay to test for compound auto fluorescence at 590 nm (red) in HepG2 cell free culture (AID 720684). The procedure, abridged:
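Measured in medium alone (MEM containing 10% FBS) following pintool addition of compound; emission at 590 nm with 540 nm excitation, referenced to Rose Bengal sodium.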

Test [16] can be described thus: qHTS assay to test for compound auto fluorescence at 460 nm (blue) in HepG2 cell free culture (AID 720685). An outline of the steps: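 Compound (23 nL) or DMSO pinned into cell-free MEM with 10% FBS; blue fluorescence read at 405/460 nm excitation/emission, expressed as auto-fluorescence equivalency to triamterene.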
Test [17] can be described thus: qHTS assay to test for compound auto fluorescence at 535 nm (green) in HepG2 cell free culture (AID 720686).
The nature of test [18]: qHTS assay to test for compound auto fluorescence at 460 nm (blue) in HepG2 cells (AID 720687). An outline of the steps:
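Cells (2,000/well in MEM with 10% FBS) attached overnight at 37 C, then were exposed to compound or DMSO for 1 hr at 37 C, 5% CO2. Fluorescence read at Ex/Em 405/460 nm, expressed as triamterene-equivalent signal.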

Test [19] addresses Glucocorticoid receptor (Homo sapiens) (UniProt P04150). The experiment in a line: qHTS assay to identify small molecule agonists of the glucocorticoid receptor (GR) signaling pathway (AID 720691; active means well fitted activation curve with a large enough effect in the signal ratio in the repeat runs, not every such curve was filed as active; the % refers to the signal ratio). The procedure, abridged:
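GR-bla HeLa cells (beta-lactamase reporter under glucocorticoid response element) were plated 4 h at 37 C/5% CO2, given compounds in DMSO, and incubated 18 h at 37 C. LiveBLAzer B/G FRET substrate was added for 2 h at room temperature, then fluorescence intensity read.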

For test [20] the target is unchanged. The experiment in a line: qHTS assay to identify small molecule antagonists of the glucocorticoid receptor (GR) signaling pathway (AID 720692; active means well fitted inhibition curve with a large enough effect in the signal ratio in the repeat runs, not every such curve was filed as active; the % refers to the signal ratio; further: potency means the concentration at half of the fitted maximal effect). The procedure, abridged:
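GR-bla HeLa cells (beta-lactamase reporter under glucocorticoid response element) were pre-plated 4 h at 37 C, treated with compounds plus 5 nM dexamethasone (final) for 18 h, then read by LiveBLAzer B/G FRET fluorescence after 2 h.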

Inconclusive results are not listed. Calls of active or inactive are those of the source. Unless noted, the call rests on the fitted dose curve; in most records, active means well fitted curve in the direction sought with a large enough effect in the repeat runs; inconclusive means weak or mixed curves; inactive means no such curve, though single readings can be large; an effect the other way counts as inactive or inconclusive.

Glucocorticoid receptor (Homo sapiens), sequence (P04150 whole entry, looked up): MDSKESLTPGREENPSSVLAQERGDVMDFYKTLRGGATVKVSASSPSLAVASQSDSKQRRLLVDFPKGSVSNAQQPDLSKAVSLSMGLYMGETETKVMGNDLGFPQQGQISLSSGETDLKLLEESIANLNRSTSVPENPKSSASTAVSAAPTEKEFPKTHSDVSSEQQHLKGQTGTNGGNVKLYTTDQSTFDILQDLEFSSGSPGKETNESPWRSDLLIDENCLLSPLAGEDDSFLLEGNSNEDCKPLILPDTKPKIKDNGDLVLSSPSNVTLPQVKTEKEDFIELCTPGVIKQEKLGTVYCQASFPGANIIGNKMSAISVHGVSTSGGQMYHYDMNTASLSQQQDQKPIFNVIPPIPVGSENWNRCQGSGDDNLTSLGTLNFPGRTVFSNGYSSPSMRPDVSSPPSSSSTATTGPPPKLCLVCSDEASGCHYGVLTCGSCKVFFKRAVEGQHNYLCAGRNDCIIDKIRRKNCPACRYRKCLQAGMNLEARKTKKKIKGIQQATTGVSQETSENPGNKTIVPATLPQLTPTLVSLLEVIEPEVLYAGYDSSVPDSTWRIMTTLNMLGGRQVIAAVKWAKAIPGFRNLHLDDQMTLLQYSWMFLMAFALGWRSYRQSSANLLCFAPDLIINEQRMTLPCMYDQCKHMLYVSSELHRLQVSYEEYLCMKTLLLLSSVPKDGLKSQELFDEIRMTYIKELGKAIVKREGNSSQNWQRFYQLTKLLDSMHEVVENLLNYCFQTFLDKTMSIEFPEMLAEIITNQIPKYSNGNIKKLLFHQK

On to `CCBr`, for which the Potency entry in [1], in [2], in [3], in [4], in [5] and in test [6] was “inactive” throughout. For the same compound, the compound was called inactive in test [7], in test [8], in test [9], in test [10], in test [11] and in test [12]. Further, the compound was classed as inactive in [13], in test [14], in test [15], in test [16], in test [17] and in test [18]. In addition, the call in test [19] was inactive.

As for `[O-][Cl+]O`, the Potency entry in [1], in [2], in test [3], in test [4], in test [5] and in test [6] was “inactive” throughout. In addition, in [20], the Potency entry was “inactive”. The result in test [7], in test [8], in [9], in test [10], in [11] and in test [12] was inactive. Moreover, the compound was classed as inactive in test [13], in test [14], in test [15], in [16], in test [17] and in [18]. Further, the outcome in [19] was inactive.

`Cc1cc(=O)[nH]o1`: the Potency result in [1], in test [2], in test [3], in test [4], in test [5] and in test [6] was “inactive” in each case. Besides, in test [20], the Potency result was “inactive”. For the same compound, the compound was called inactive in test [7], in test [8], in [10], in test [11], in [12] and in test [13]. Besides, the outcome in test [14], in test [15], in [16], in [17], in test [18] and in [19] was inactive.

For `CCCCCCCCOC(=O)c1ccc(C(=O)OCCCCCCCC)c(C(=O)OCCCCCCCC)c1`, the Potency result in test [1], in test [2], in test [3], in test [4], in [5] and in [6] was “inactive” each time. Besides, the Potency result in test [20] was “inactive”. Besides, the call in test [7], in [8], in test [10], in [11], in [12] and in test [13] was inactive. In addition, the compound was called inactive in [14], in test [15], in [16], in [17] and in test [18].

Regarding `Nc1nc(=S)[nH][nH]1`, the Potency entry in test [1], in test [2], in [3], in [4], in test [5] and in test [6] was “inactive” in each case. The outcome in [7], in test [8], in test [9], in [10], in test [11] and in test [12] was inactive. Further, the call in test [13], in test [14], in test [15], in [16], in [17] and in [18] was inactive.

Regarding `CCCCCCCCCC(=O)O[C@H]1CC[C@H]2[C@@H]3CCC4=CC(=O)CC[C@@H]4[C@H]3CC[C@]12C`, the Potency entry in [1], in test [2], in test [3], in test [4], in [5] and in test [6] was “inactive” throughout. Further, the outcome in [7], in test [8], in test [9], in [10], in test [11] and in test [12] was inactive. For the same compound, the compound was classed as inactive in test [13], in [14], in test [15], in test [16], in [17] and in test [18]. Further, the Potency in [20] was 9.52 µM (active).

In the case of `IC(I)=C(I)I`, the Potency in test [1] is 12.2 µM (active); in test [3], 48.6 µM (active); in [4] it was 27.3 µM (active); in test [6], 4.33 µM (active). The Potency entry in test [2] and in test [5] was “inactive” each time. Moreover, the compound was called inactive in [7], in [8], in [9], in test [10], in [11] and in test [12]. For the same compound, the compound was classed as inactive in test [13], in test [14], in test [15], in test [16], in [17] and in test [18].

As for `CCCCCCC#N`, the Potency entry in [1], in [2], in test [3], in test [4] and in test [5] was “inactive” in each case. Also, the compound was classed as inactive in test [7], in test [8], in test [9], in test [10], in test [11] and in [12]. Further, the compound was classed as inactive in [13], in [14], in test [15], in test [16], in test [17] and in test [18].
